High-throughput results: PubChem BioAssay, National Center for Advancing Translational Sciences (NCATS)
Only some compounds are listed: those with a hit (about 10% of all), similar ones and a draw of the others.
SW480 rerep: A quantitative high throughput screen for small molecules that induce DNA re-replication in SW480 colon adenocarcinoma cells. hit rate 1.8% among 340,000. Potency, µM (doses to about 46.1 µM), for the others: at the top dose re-replication activation, actives largely listed as activators. AID 624297, 2012. SW480 DNA re-replication, Hoechst DNA content imaging, 48 h; note: % of control where 0% means no effect; nearly all actives have a fitted effect of over 55% in size
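Per well, 250 cells were exposed to pinned compound for 48 hr. Nuclear DNA was visualised with Hoechst (40 min, 37 C) and total object intensity recorded by fluorescence scanning.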
MCF10A rerep: A quantitative high throughput screen for small molecules that induce DNA re-replication in MCF 10a normal breast cells; MCF 10A DNA re-replication, Hoechst nuclear intensity, 48 h; Potency, µM (series often up to 46.1 µM), for the others: at the top dose activity, positive = re-replication, most hits filed as activators; hit rate 2.9% among 350,000; AID 624296, 2012; note: % of control where 0% means no effect; nearly all actives have a fitted effect of over 50% in size
Gal4-VP16 FLuc: VP16 counterscreen qHTS for inhibitors of ROR gamma transcriptional activity; Drosophila S2 Gal4-VP16 UAS-luciferase, luminescence, 20 h; Potency, µM (series often up to 53.6 µM), for the others: top-dose activity, negative = inhibition, usual class: inhibitors; hit rate 3.5% among 310,000; AID 2546, 2010;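 note: Gal4-VP16 expression switched on by copper sulfate through the metallothionein promoter; % is set by controls: 0 for no effect and ±100 for the full control effect; nearly all actives have a fitted effect of over 50% in size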
RORgamma inh: qHTS for inhibitors of ROR gamma transcriptional activity. Drosophila S2 Gal4-RORgamma UAS-luciferase reporter, 20 h. Potency, µM (highest dose often 53.6 µM), without a hit: top-dose activity change, negative = inhibition, most hits filed as inhibitors. hit rate 5.4% among 310,000. AID 2551, 2010; note: % is set by controls: 0 for no effect and ±100 for the full control effect; nearly all actives have a fitted effect of over 60% in size
Target sequence (P51450 whole entry, looked up, the tested form may be a part): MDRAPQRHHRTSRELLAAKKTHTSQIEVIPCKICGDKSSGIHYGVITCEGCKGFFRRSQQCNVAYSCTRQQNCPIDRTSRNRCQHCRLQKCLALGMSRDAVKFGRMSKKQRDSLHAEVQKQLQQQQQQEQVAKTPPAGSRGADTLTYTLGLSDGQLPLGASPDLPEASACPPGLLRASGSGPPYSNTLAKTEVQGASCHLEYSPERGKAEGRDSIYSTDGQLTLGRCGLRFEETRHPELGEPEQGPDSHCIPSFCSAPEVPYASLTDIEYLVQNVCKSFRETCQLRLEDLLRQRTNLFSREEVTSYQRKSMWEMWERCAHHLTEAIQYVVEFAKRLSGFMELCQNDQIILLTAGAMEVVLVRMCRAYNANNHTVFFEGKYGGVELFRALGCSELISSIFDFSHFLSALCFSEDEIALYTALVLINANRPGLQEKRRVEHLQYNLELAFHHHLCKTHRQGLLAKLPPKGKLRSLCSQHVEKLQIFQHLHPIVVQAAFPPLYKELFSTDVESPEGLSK
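Stable Schneider cell line, Gal4 DNA-binding domain fused to ROR gamma, UAS-luciferase. Cmpd 1 hr RT → CuSO4 700 uM final → 20 hr RT → luciferase reagent 10 min → luminescence.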
ELG1 DNA repair: qHTS screen for small molecules that inhibit ELG1-dependent DNA repair in human embryonic kidney (HEK293T) cells expressing luciferase-tagged ELG1; HEK293T ELG1-luciferase reporter, luminescence, 16 h; DNA damage induced by 5-fluorouridine; hit rate 2.3% among 330,000; Potency, µM (highest dose often 46.1 µM), for inactives: at the highest dose activity change, negative = inhibition, actives largely listed as inhibitors; note: % is set by controls: 0 for no effect and ±100 for the full control effect; nearly all actives have a fitted effect of over 55% in size
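Quantitative HTS, concentration-response format. 2,000 cells/well co-treated with 5-fluorouridine and compound, 16 hr in 5% CO2 at 37 °C; ONE-Glo luminescence read after 30 min.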
* hit, by the source's call; ? = inconclusive; / = no result given; [ ] = another dose, or the depositor's remark. Calls come from the whole dose curve; as a rule, active = well fitted curve in the direction sought with a large enough effect; inconclusive = small, poorly fitted or top-dose-only effect, or another doubt; inactive = no such curve, though single readings can be large; an effect the other way counts as inactive or inconclusive. Potency is the fitted concentration of half-maximal effect.

SMILES	SW480 rerep	MCF10A rerep	Gal4-VP16 FLuc	RORgamma inh	ELG1 DNA repair
CCN(CC)S(=O)(=O)c1ccc(N/N=C/c2ccc(O)cc2O)nc1	?	?	?	14µM*	?
Cc1ccc(C(=O)OCC(=O)NC(C)C2CC3CCC2C3)cc1N (centres undefined)	3%	13%	/	/	-29%
COC(=O)c1ccc(-c2noc(CN3CCCCC3c3nccn3C)n2)cc1 (centres undefined)	-115%	4%	-12%	13µM*	4%
S=c1[nH]cnc2sc(Nc3ccccc3)nc12	?	20%	2.5µM*	1µM*	?
COc1ccc(/C=N/NC(=O)COc2ccccc2-c2ccccc2)cc1	0.92µM*	0.82µM*	?	?	-11%
CCOc1ccc(OCCC(=O)OCC(=O)N2CCN(S(=O)(=O)c3ccc(Cl)cc3)CC2)cc1	?	?	18µM*	11µM*	-20%
Cc1ccc(-n2c(=S)[nH]c3sc4c(c3c2=O)CCc2ccccc2-4)cc1	0%	0%	0.63µM*	0.45µM*	-1%
C=CCc1c(C)nc(C)nc1N/N=C/c1ccccc1	-2%	-6%	1.6µM*	10µM*	-11%
FC(F)(F)c1cnc(Sc2nc3nccc(-c4ccc(Cl)cc4)n3n2)c(Cl)c1	16µM*	3.3µM*	?	?	-1%
N#CN/C(=N\S(=O)(=O)c1ccccc1)c1ccccc1	1%	1%	-3%	-2%	-6%
O=C(c1ccc(Cl)c(S(=O)(=O)N2CCCCCC2)c1)N1CCN(c2ccccc2O)CC1	-6%	18%	6%	3%	16µM*
Cc1cc(C)cc(NC(=O)c2ccc(S(=O)(=O)NCc3cccnc3)cc2)c1	-12%	-1%	-21%	10%	?
CC(C)(C)NC(=O)C(c1ccc(-c2ccccc2)cc1)N(C[C@H]1CC[C@@H]([C@@H]2CC[C@H](CO)O2)O1)C(=O)c1ccc(C(C)(C)C)cc1 (some centres undefined)	17%	?	/	/	?
O=S(=O)(Nc1cccc2cccnc12)c1ccccc1	23µM*	21µM*	3.5µM*	2µM*	-20%
OCC1(Cc2cccc(C(F)(F)F)c2)CCN(Cc2cc3ccccc3o2)CC1	?	23µM*	-17%	-19%	-17%
CN1N=C(C(=O)N2CCCC(C(=O)c3cccc(C(F)(F)F)c3)C2)CCC1=O (centres undefined)	-13%	-3%	-6%	13%	3%
O=C(CSCc1ccc([N+](=O)[O-])cc1)NC1CCCCCC1	4%	4%	0%	30%	11%
CCN(CC(=O)Nc1cc(Cl)ccc1C)C(=O)c1nc2nc(C)cc(C)n2n1	2%	?	/	/	-3%
O=C(O)c1ccc(N/N=C/C2=C(N3CCOCC3)C(=C\c3ccccc3)/CC2)cc1	18µM*	?	-8%	-1%	?
O=C(NOC(=O)c1c(F)cccc1Cl)c1ccc(Cl)c(Cl)c1	-4%	-2%	27%	33%	?
S=c1[nH]nc(-c2ccccn2)n1/N=C/c1ccco1	-14%	-10%	0%	-24%	-5%
Cc1ccc(COC(=O)c2ccc3c(c2)C(=O)N(CCCN2CCOCC2)C3=O)cc1	-24%	-8%[9.22 µM]	-1%	18%	-9%
CCNc1nc(NC(C)(C)C)nc(SC(C(C)=O)C(C)=O)n1	-10%	17%	-22%	?	-15%
COC(=O)c1ccc(C(=O)OC)c(NC(=O)CN(c2ccccc2)S(=O)(=O)N(C)C)c1	?	-22%	0%	-15%	-4%
Cc1ccc(OCCn2c(NC(=O)c3ccco3)nc3ccccc32)cc1	13%	?	2µM*	1.6µM*	-22%
O=C1C[C@H]2[C@H](CO)[C@@H](OC(=O)c3ccc(-c4ccccc4)cc3)C[C@H]2O1	-1%	0%	5%	24%	?
